Assay [1] is described as follows: Confirmation and Secondary Assay for Modulators of Hemoglobin Beta Chain Splicing at IVS2 705 locus (AID 930).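 Further: HeLa cells stably expressing the EGFP-705 splicing reporter; GFP fluorescence per well restored by corrected splicing of the IVS2-705 intron in EGFP; % of control where 0% means no effect.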 Put shortly: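 HeLa IVS2-705 EGFP reporter cells, 500/well, compound 2 d at 37C; correct splicing yields fluorescent EGFP. Control: 500 nM antisense PNA. Read-out: total peak GFP intensity.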
The nature of assay [2]: qHTS Assay for Lipid Storage Modulators (AID 1519; calls by dose curve; further: potency means the concentration at half of the fitted maximal effect; on activity change, negative = inhibition: on the % scale 0 is the no-effect control and ±100 the full control effect). To be noted: Drosophila S3 cells, BODIPY lipid droplet/cell ratio, laser cytometry, cells loaded with oleic acid. In a few lines: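 Cells seeded at 5,000 per well were treated with compounds over a concentration series and loaded with oleic acid (400 uM, as added). Lipid droplet fluorescence (488 nm excitation, 500-530 nm channel) was read by laser-scanning cytometry and normalized to 20 uM Triacsin C.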
In general terms: Quantitative high-throughput screening tests each substance at several concentrations.

In assay [3] the target is Ubiquitin carboxyl-terminal hydrolase 1 (Homo sapiens) (UniProt O94782). The assay can be described thus: Inhibitors of USP1/UAF1: Pilot qHTS (AID 504865).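 Further: rhodamine fluorescence freed from ubiquitin-rhodamine substrate followed over time; top concentration of the series differs between compounds; on the % scale 0 is the no-effect control and ±100 the full control effect; nearly all actives have a fitted effect of over 35% in size.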 In a few lines: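 Enzyme-free wells gave the negative control, while test wells held 1nM USP1/UAF1 preincubated with compound for 15 min at room temperature. Ub-Rho at 150nM final started the reaction, and fluorescence at 480/540 nm was recorded kinetically.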
Chain of Ubiquitin carboxyl-terminal hydrolase 1 (Homo sapiens) (O94782 whole entry, looked up): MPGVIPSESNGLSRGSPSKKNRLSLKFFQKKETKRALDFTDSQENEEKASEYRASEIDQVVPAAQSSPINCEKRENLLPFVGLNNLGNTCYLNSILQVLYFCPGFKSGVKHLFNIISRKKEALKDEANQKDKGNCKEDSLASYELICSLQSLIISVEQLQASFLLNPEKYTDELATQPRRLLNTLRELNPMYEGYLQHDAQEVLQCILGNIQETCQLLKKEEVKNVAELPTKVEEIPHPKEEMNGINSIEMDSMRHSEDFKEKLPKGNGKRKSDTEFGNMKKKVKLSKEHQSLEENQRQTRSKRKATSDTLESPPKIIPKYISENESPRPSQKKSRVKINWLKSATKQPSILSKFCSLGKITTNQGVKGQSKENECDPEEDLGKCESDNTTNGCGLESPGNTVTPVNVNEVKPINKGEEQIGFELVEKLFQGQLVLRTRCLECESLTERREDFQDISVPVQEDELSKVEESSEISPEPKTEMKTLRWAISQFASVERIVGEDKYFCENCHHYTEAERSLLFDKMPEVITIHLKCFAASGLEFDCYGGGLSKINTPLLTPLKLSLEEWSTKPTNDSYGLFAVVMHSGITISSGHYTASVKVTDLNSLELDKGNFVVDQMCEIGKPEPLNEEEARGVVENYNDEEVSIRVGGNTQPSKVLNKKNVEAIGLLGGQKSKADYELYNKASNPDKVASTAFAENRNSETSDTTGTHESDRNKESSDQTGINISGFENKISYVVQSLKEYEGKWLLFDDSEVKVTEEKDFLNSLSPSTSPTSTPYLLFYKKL

The nature of assay [4]: qHTS profiling for inhibitors of Plasmodium falciparum proliferation (AID 504749). Further: potency means the concentration at half of the fitted maximal effect.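 On activity, negative = inhibition: 0% = DMSO vehicle and full inhibition = artemisinin control.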 On all read-outs here: nearly all actives have a fitted effect of over 60% in size. The conditions noted are these: P. falciparum in erythrocytes, SYBR Green DNA, 72 h; for activity, negative = inhibition: at 28.7 µM (top of the series). In a few lines:
(§1)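 Readout was DNA-dye fluorescence from lysed cultures, ex 485/em 535 nm. Parasitized red cells had grown 72 h with compound; data scaled between 0.29 uM artemisinin and DMSO wells and corrected using vehicle-only plates.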

Another assay has as its system C2A. The assay is described as above. To be noted: P. falciparum in erythrocytes, SYBR Green DNA, 72 h; series mostly up to 12.8 µM. In a few lines: as §1
Another assay relates to CP185. Described as above. The conditions noted are these: P. falciparum in erythrocytes, SYBR Green DNA, 72 h; series mostly up to 12.8 µM. Put shortly: as §1
The test system of the next assay is CP201. The description is as above. The conditions noted are these: P. falciparum in erythrocytes, SYBR Green DNA, 72 h; series mostly up to 12.8 µM. Put shortly:
as §1

The test system of another assay is CP211. The description is as above. The conditions noted are these: P. falciparum in erythrocytes, SYBR Green DNA, 72 h; series mostly up to 12.8 µM. Put shortly: as §1
The test system of another assay is CP238. The assay is described as above. The conditions noted are these: P. falciparum in erythrocytes, SYBR Green DNA, 72 h; series mostly up to 12.8 µM. In a few lines: as §1
For a further assay, the system named is CP262. The assay is described as above. The conditions noted are these: P. falciparum in erythrocytes, SYBR Green DNA, 72 h; series mostly up to 12.8 µM. In a few lines:
as §1

The next assay concerns CP268. The assay is described as above. To be noted: P. falciparum in erythrocytes, SYBR Green DNA, 72 h; series mostly up to 12.8 µM. Put shortly: as §1
In the next assay the test system is CP269. The assay is described as above. To be noted: P. falciparum in erythrocytes, SYBR Green DNA, 72 h; series mostly up to 12.8 µM. Put shortly:
as §1

Another assay deals with CP305. The description is as above. The conditions noted are these: P. falciparum in erythrocytes, SYBR Green DNA, 72 h; series mostly up to 12.8 µM. Put shortly: as §1
Another assay has as its system CP315. The assay is described as above. The conditions noted are these: P. falciparum in erythrocytes, SYBR Green DNA, 72 h; series mostly up to 12.8 µM. In a few lines:
as §1

In another assay the test system is CP325. The description is as above. The conditions noted are these: P. falciparum in erythrocytes, SYBR Green DNA, 72 h; series mostly up to 12.8 µM. In a few lines: as §1
In another assay the test system is CP329. The assay is described as above. To be noted: P. falciparum in erythrocytes, SYBR Green DNA, 72 h; series mostly up to 12.8 µM. Put shortly:
as §1

In the next assay the test system is FAB9. The assay is described as above. The conditions noted are these: P. falciparum in erythrocytes, SYBR Green DNA, 72 h; series mostly up to 12.8 µM. Put shortly: as §1
Another assay deals with JCK. The assay is described as above. The conditions noted are these: P. falciparum in erythrocytes, SYBR Green DNA, 72 h; series mostly up to 12.8 µM. Put shortly: as §1
For a further assay, the system named is PC15. The description is as above. The conditions noted are these: P. falciparum in erythrocytes, SYBR Green DNA, 72 h; series mostly up to 12.8 µM. In a few lines:
as §1

The subject of another assay is PC49. The assay is described as above. The conditions noted are these: P. falciparum in erythrocytes, SYBR Green DNA, 72 h; series mostly up to 12.8 µM. In a few lines:
as §1

The mark [5] stands for this setting: measured here: cell count channel max response.
Where [6] appears, read: measured here: lipid channel max response.

Results filed as inconclusive are left out. The source made the active and inactive calls. Unless noted, the call rests on the fitted dose curve; in most records, active means well fitted curve in the direction sought with a large enough effect; inconclusive means small, poorly fitted or top-dose-only effect, or another doubt; inactive means no such curve, though single readings can be large; an effect the other way counts as inactive or inconclusive.

Consider `CNC1CC(N)[C@H](O)[C@@H](O[C@@H]2OC(CO)C3OC4(OC(C(N)CO)C(O)C(O)C4O)O[C@@H]3[C@H]2O)C1O` (some centres not stated), for which the Potency result (in assay [1]; in assay [3]; in the assay on C2A; in the assay with CP185; in the assay with CP201; in the assay on CP211) was “inactive” in each case. Also, the Potency entry with CP238, in the assay on CP262, in the assay on CP268, in the assay with CP269, in the assay on CP305 and in the assay on CP315 was “inactive” each time. The Potency entry in the assay on CP325, in the assay with CP329, in the assay with FAB9, in the assay on JCK, with PC15 and in the assay on PC49 was “inactive” each time. Moreover, in [2] (at 57.5 µM (top of the series)), the activity change, negative = inhibition is 3.46% (inactive). Besides, the max response came out at 3.52% in assay [2] (setting [5]) and 7.53% in assay [2] (setting [6]). In addition, the activity, negative = inhibition in assay [4] (parasite line A) is 1.25% (inactive); in assay [4] (parasite line B), -26.8% (inactive).
For the molecule `COc1cc(C2c3cc4c(cc3C(O[C@@H]3OC5COC(c6cccs6)OC5C(O)C3O)C3COC(=O)C23)OCO4)cc(OC)c1O` (some centres not stated), the Potency entry in [1] and in [3] was “inactive” throughout. Also, the Potency was 5.01 µM (active) in assay [2]; 1.12 µM (active) in [4] (parasite line A); 2 µM (active) in assay [4] (parasite line B); 2.24 µM (active) in the assay with C2A; 2.24 µM (active) in the assay on CP185; 4.78 µM (active) in the assay on CP201. Also, the Potency with CP211 is 3.38 µM (active); in the assay with CP238, 2 µM (active); with CP262, 8.49 µM (active); with CP268, 4.26 µM (active); with CP269 it was 1.69 µM (active); in the assay on CP305, 1.69 µM (active). The Potency in the assay with CP315 is 3.79 µM (active); in the assay on CP325, 4.78 µM (active); in the assay with CP329, 4.26 µM (active); in the assay on FAB9, 2.24 µM (active); in the assay with JCK it was 4.47 µM (active); in the assay with PC15, 4.47 µM (active). Also, in the assay with PC49, the Potency is 4.47 µM (active). Also, the max response was 22.3% in [2] (setting [5]) and -100% in [2] (setting [6]).
Consider `COc1ccc2cc1Oc1ccc(cc1)CC1c3c(cc4c(c3Oc3cc5c(cc3OC)CCN(C)C5C2)OCO4)CCN1C` (configuration not stated), for which the Potency entry in [1] is “inactive”. Further, the activity change, negative = inhibition in assay [2] (at 57.5 µM (top of the series)) is 10.7% (inactive). Also, the max response in assay [2] (setting [5]) stood at 5.9%; in assay [2] (setting [6]) it was 21%. In addition, the Potency in [4] (parasite line A) was 8.91 µM (active); in assay [4] (parasite line B), 10 µM (active); in the assay with C2A, 11.2 µM (active); in the assay on CP185, 7.94 µM (active); in the assay with CP211, 12 µM (active); in the assay with CP238, 7.08 µM (active). Besides, the Potency in the assay with CP262 was 8.49 µM (active); with CP268, 13.5 µM (active); with CP269, 13.5 µM (active); with CP305, 9.53 µM (active); in the assay on CP325, 12 µM (active).
For `C=Cc1c(C)c2cc3nc(cc4[nH]c(cc5nc(cc1[nH]2)C(C)=C5CCC(=O)O)c(CCC(=O)OC)c4C)[C@@]1(C)C3=CC=C(C(=O)OC)[C@H]1C(=O)OC` (tested in a mixture with another compound), in [2] (at 25.7 µM (top of the series)), the activity change, negative = inhibition is 1.23% (inactive). The max response came to 3.74% in [2] (setting [5]) and 2.29% in [2] (setting [6]). Also, the Potency in assay [4] (parasite line A) is 10 µM (active); in assay [4] (parasite line B) it was 5.62 µM (active); in the assay with C2A, 14.1 µM (active); in the assay on CP238, 11.2 µM (active); in the assay on PC15, 5.01 µM (active); in the assay with PC49, 5.01 µM (active). Besides, the Potency result in the assay with CP201, with CP262, in the assay with CP269, in the assay with CP305, with CP315 and with CP325 was “inactive” in each case. Further, in the assay with CP329, the Potency result is “inactive”.

Values taken from PubChem BioAssay (NCATS).
